High-throughput results as filed in PubChem BioAssay.
mIDH1 inhibitor: qHTS for Inhibitors of mutant isocitrate dehydrogenase 1 (IDH1): qHTS; hit rate 0.093% among 390,000; Isocitrate dehydrogenase [NADP] cytoplasmic (Homo sapiens), O75874; Potency, µM (titrated, usually from 76.6 µM), for the others: at the highest dose activity change, negative = inhibition, hits mostly inhibitors; AID 602179, 2012; IDH1-R132H enzyme, NADPH consumption, diaphorase/resazurin fluorescence; note: potency is the fitted concentration of half-maximal effect; % is set by controls: 0 for no effect and ±100 for the full control effect; nearly all actives have a fitted effect of over 65% in size
Target sequence (O75874 whole entry R132H, stated change not applied): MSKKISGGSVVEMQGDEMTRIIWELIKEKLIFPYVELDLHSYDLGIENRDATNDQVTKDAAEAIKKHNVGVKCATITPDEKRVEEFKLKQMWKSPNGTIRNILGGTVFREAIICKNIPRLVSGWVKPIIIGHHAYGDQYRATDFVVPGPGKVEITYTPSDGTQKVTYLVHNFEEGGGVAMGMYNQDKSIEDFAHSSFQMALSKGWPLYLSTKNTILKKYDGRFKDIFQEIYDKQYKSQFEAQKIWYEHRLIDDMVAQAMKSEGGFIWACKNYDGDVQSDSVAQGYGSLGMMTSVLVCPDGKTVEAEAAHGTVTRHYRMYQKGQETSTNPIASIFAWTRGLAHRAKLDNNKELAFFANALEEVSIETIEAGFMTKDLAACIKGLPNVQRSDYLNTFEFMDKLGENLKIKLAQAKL
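IDH1-R132H (0.5 ug/mL dispensed) in pH 7.5 Tris buffer was preincubated 30 min with compound, then given a substrate mix of 0.016 mM NADPH and 2 mM alpha-KG for 80 min at room temperature; remaining NADPH was read by diaphorase/resazurin fluorescence.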
IL2 activator: qHTS of IL-2 Activators | IL-2 activation reporter assay, cell-based qHTS; stimulated with anti-CD3/CD4/CD28 beads; in transgenic mouse T cells | activation, % (series mostly up to about 46 µM) | hit rate 0.065% among 360,000; in the data active = activation above about 50%; inconclusive = mostly about 30% to 49%; note: 0% is about no effect
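Readout: EGFP and DsRed signals by fluorescent plate cytometry. Unstimulated transgenic mouse T cells received compound 60 min before antibody-bead stimulation, then incubated 18 h at 37 degrees C.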
BRCA1 expr up: qHTS Assay to Identify Small Molecule Activators of BRCA1 Expression | MCF7-BRCA1-FFLuc reporter, luminescence, 48 h; response scale: scaled: vehicle 0%, 10 µM genistein 100% | Potency, µM (series often up to 46.1 µM), without a hit: top-dose activation, hits mostly activators | hit rate 1.1% among 380,000 | AID 624202, 2012; note: potency is the fitted concentration of half-maximal effect; nearly all actives have a fitted effect of over 80% in size
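Using MCF7 cells harboring a BRCA1 firefly luciferase reporter, plated 2 h before compound pinning, the screen measured luminescence after 48 h incubation. Responses were normalized to DMSO and 10 microM genistein, then fitted for concentration-effect.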
Giardia killer: Small Molecules that selectively kill Giardia lamblia: qHTS; hit rate 0.15% among 340,000; activity change, % at 7.66 µM, hits read low; Giardia lamblia trophozoite viability; in the data active = activity change below about -80%; inconclusive = between about -30% and that limit;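 note: parasites exposed to compound for two days anaerobically before the ATP read; % is set by controls: 0 for no effect and ±100 for the full control effect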
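Viability, read as ATP luminescence: trophozoites at 100 cells/well, compound added, 48 hrs anaerobic at 37 deg C, then 15-30 min room-temperature development before reading.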
rTrxR1 inhibitor: qHTS Assay for Inhibitors of Mammalian Selenoprotein Thioredoxin Reductase 1 (TrxR1): qHTS; recombinant rTrxR1, NADPH fluorescence consumption, selenite substrate; hit rate 1% among 390,000; Thioredoxin reductase 1, cytoplasmic (Rattus norvegicus), O89049; Potency, µM (highest dose often 114 µM), inactives show at the top dose activity change, negative = inhibition, actives largely listed as inhibitors; AID 588453, 2011; note: potency is the fitted concentration of half-maximal effect; % is set by controls: 0 for no effect and ±100 for the full control effect; nearly all actives have a fitted effect of over 65% in size
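Rat TrxR1 (90 nM in the dispensed reagent) was pre-reduced with 400 uM NADPH for 5 min at room temperature, then incubated with compound for 15 min. After 400 uM selenite was added, NADPH fluorescence (Ex 340/Em 450 nm) was followed for 8 min.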
TrxR1 substrate: qHTS Assay for Substrates of Mammalian Selenoprotein Thioredoxin Reductase 1 (TrxR1): qHTS | hit rate 0.01% among 390,000 | Potency, µM (highest dose often 114 µM), for the others: top-dose activity change, negative = substrate turnover | Thioredoxin reductase 1, cytoplasmic (Rattus norvegicus), O89049 | purified TrxR1 substrate turnover, NADPH consumption readout; note: potency is the fitted concentration of half-maximal effect; % is set by controls: 0 for no effect and ±100 for the full control effect; nearly all actives have a fitted effect of over 50% in size
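Rat TrxR1, dispensed at 90 nM, was prereduced with 400 uM NADPH (final) for 5 min at ~22 deg C, then incubated with compound 15 min before 400 uM selenite. A first-read NADPH fluorescence drop versus no-compound background flagged substrates.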
* hit, by the source's call; ? = inconclusive; . = no result shown; [ ] = another dose, or the depositor's remark. The list is not random: actives were taken first. Their share in the collection is about 2.2%. Unless noted, calls come from the whole dose curve; as a rule, active = well fitted curve in the direction sought with a large enough effect; inconclusive = small, poorly fitted or top-dose-only effect, or another doubt; inactive = no such curve, though single readings can be large; an effect the other way counts as inactive or inconclusive.

SMILES | mIDH1 inhibitor | IL2 activator | BRCA1 expr up | Giardia killer | rTrxR1 inhibitor | TrxR1 substrate
CCOc1ccc(NC(=O)CN2CCN(CC(=O)Nc3ccccc3OCC)CC2)cc1 | 7% | . | . | . | 10%[57.1 µM] | 1%[57.1 µM]
Nc1c(Cl)cc(C2=NCCn3c2c2ccc(C(F)(F)F)cc2[n+]3[O-])cc1Cl | -6% | 5 | -53% | -94* | 6% | 1%
O=S(=O)(Nc1cccc(-c2ccc(N3CCCCCC3)nn2)c1)c1ccccc1F | -8% | 7 | 13µM* | -23 | 7% | 0%
C#CCSc1nc2sc3c(c2c(=O)n1-c1cccc(OC)c1)CCN(C(C)=O)C3 | ? | . | -21% | . | ? | -7%
Cc1[nH]c2ccccc2c1C(C[N+](=O)[O-])c1ccco1 (stereo not given) | -1% | 0 | -22% | 0 | 13µM* | 2%
Cn1cccc1CNC(=O)Nc1ccc(Cl)c(Cl)c1 | 1% | 1 | 2.2µM* | 24 | -17% | -2%
O=C(Cn1c(=O)n(-c2ccc(F)cc2)c(=O)c2sc3ccccc3c21)NC1CCCCC1 | -6% | . | 0% | . | 10% | -5%
COc1cc2nc(SCC(=O)Nc3ccccc3C)n3nc(CCn4c(C)nc5ccccc54)nc3c2cc1OC | . | . | . | . | -10% | -7%
O=S1(=O)CCO[C@H]2CCCC[C@@H]2N1Cc1ccc(Cl)cc1 | . | . | . | . | -10% | -6%
COc1ccc(-c2cnc(C(O)c3ccccc3)[nH]2)cc1 (stereo not given) | . | 0 | 13µM* | . | . | .
COc1cccc(OCc2cc(C(=O)N(C)CCC3CCCCO3)no2)c1 (stereo not given) | 3% | -4 | 44% | -8 | 8% | 0%
O=C(c1ccc(-c2ccc([N+](=O)[O-])cc2)o1)N1CCN(S(=O)(=O)c2cccs2)CC1 | 2% | -6 | -9% | -2 | 45µM* | 5%
Cc1ccc(NC(=O)c2cc(N3C(=O)C=CC3=O)ccc2Cl)cc1C | 6% | -4 | -21% | -11 | 3.2µM* | -2%
CCCCC1=CC2=C(c3ccco3)C(=O)C(C)(OC(=O)c3ccc(OC)cc3)C(=O)C2=CN1Cc1ccccc1 (stereo not given) | 3%[38.3 µM] | 0 | 0% | -5 | 45µM* | -5%
Cc1c(Cl)cccc1NC(=O)CCS(=O)(=O)c1ccc2c(c1)CC(C)N2C(=O)C1CC1 (stereo not given) | 18% | . | . | . | 9% | 2%
O=C1CCCC2=C1C(c1ccco1)Nc1ccc3ccccc3c12 (stereo not given) | 10% | -4 | -74% | -15 | 40µM* | 27%
CCS(=O)(=O)c1ccc(O)c(NC(=O)/C=C/c2ccccc2)c1 | 3% | 0 | 13µM* | -4 | 12%[57.1 µM] | -6%
Nc1ccc2nc(-c3ccccc3)[nH]c2c1 | 3% | -2 | 97% | -5 | 149%[57.1 µM] | 688%[57.1 µM]
CC(C)CS(=O)(=O)c1oc(-c2ccc(F)cc2)nc1S(=O)(=O)c1ccccc1 | 0% | . | . | . | 0.32µM* | 4%
Fc1ccc(COc2ccc(/C=N/n3cnnc3)cc2)cc1 | 10% | 4 | 16µM* | 4 | 11%[57.1 µM] | -5%[57.1 µM]
CCOc1ccc(CNCc2cccnc2)cc1 | 8% | -3 | -13% | 0 | -15% | -7%
Cc1cccnc1Sc1c([N+](=O)[O-])ncn1C | 11% | -3 | 3% | 7 | ? | 6%[57.1 µM]
O=c1c(Br)ccc(Br)cc1Br | ? | -7 | -89% | 1 | 0.2µM* | 13%[11.4 µM]
CCN1CCN(Cc2ccc(NC(=O)Nc3ccccc3Cl)cc2)CC1 | 2% | -2 | ? | -29 | -2% | -1%
CC(=O)Oc1ccc(N2C(=O)C3C4C=CC(O4)C3C2=O)cc1 (stereo not given) | 1% | -2 | 19% | 3 | 5.6µM* | 13%
O=C(CSc1n[nH]c(-c2ccc(F)cc2)n1)NCCc1ccccc1 | 16% | . | . | . | 9%[57.1 µM] | -2%[57.1 µM]
